Reference: PubChem BioAssay (NCATS)
Results filed as inconclusive are left out. Active and inactive are the calls of the source. Calls follow the shape of the dose curve; as a rule, active = well fitted inhibition curve with a large enough effect; inconclusive = small, poorly fitted or top-dose-only effect; inactive = flat fitted curve, though single readings scatter.

Target: Tyrosine-protein phosphatase non-receptor type substrate 1 (Homo sapiens) + Leukocyte surface antigen CD47 (Homo sapiens) (UniProt P78324+Q08722)
Test: CD47-SIRPalpha protein protein interaction - Alpha assay qHTS validation (AID 1347059);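 also: bead proximity luminescence from CD47 binding SIRPalpha after compound preincubation with SIRPalpha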
Conditions: AlphaScreen CD47-His/biotin-SIRPalpha binding, LOPAC; series mostly up to 38.3 µM
Excerpt: SIRPalpha is a myeloid cell expressed immunomodulatory receptor that binds the tumor expressed immune checkpoint CD47. Therapeutic disruption of this interaction leads to immune-mediated tumor rejection. This assay was used to quantitate CD47-SIRPalpha binding biochemically and evaluate chemical libraries for novel CD47-SIRPalpha inhibitors. To recapitulate the biological interaction of CD47 and SIRPalpha, we designed expression constructs to produce their recombinant, soluble, extracellular interaction domains. CD47 was produced with an N-terminal 6His tag. SIRPalpha was produced with an N-terminal Avi-Tag for site-specific biotin incorporation. The CD47-SIRPalpha interaction was measured by AlphaScreen using affinity tag linked reagents (Ni-NTA acceptor bead and streptavidin donor bead). SIRPalpha without biotin incorporation was used as a positive control inhibitor.
PROTOCOL TABLE (as described by Miller, T. et al. 2019)
SEQUENCE No. (e.g., 1, 2, 3, etc.); […] (e.g., Cells, Incubation, Reagent, etc.); VALUE and DESCRIPTION.
1a. Reagent. 2 uL SIRPalpha-biotin (25 nM) added to respective wells in Assay buffer; white/solid bottom high base, med bind 1536-well plates (Greiner 789075)
1b. Reagent. 2 uL Assay buffer negative control for background fluorescence
2. Reagent. 23 nL library compounds (7-pt, 1:4 intraplate titration series) or DMSO control transferred by Pin Tool
3. Centrifuge. Centrifuge plate for 30 s at 1000 RPM
4. Incubation.#Incubate reagents at room temperature for 30 min, protected from light
5. Reagent. 2 uL CD47-His (12.5 nM) in Assay buffer
6. Centrifuge. Centrifuge plate for 30 s at 1000 RPM
7. Incubation.#Incubate reagents at room temperature for 30 min, protected from light
8. Reagent. 1 uL Ni-NTA beads (10 ug/mL) added to respective wells
9. Reagent. 1 uL SAV beads (10 ug/mL) added to respective wells
10. Centrifuge. Centrifuge plate for 30 s at 1000 RPM
11. Incubation. Incubate reagents at room temperature for 30 min, protected from light
12. Detector. Measure AlphaScree n on EnVision (1536A1 aperture)
Where possible, perform Donor bead dilution and addition away from direct sunlight or with bright overhead lights turned off (<100 lux, similar to hallway lighting). Lighting should still be bright enough to allow accurate pipetting.
1. Assay buffer composition.#Phosphate buffered saline (PBS; 10 mM Phosphate, 137 mM NaCl, and 2.7 mM KCl; pH 7.4), 0.05% IGEPAL CA-630
2. 23nL of […] library compounds (7 plates) or DMSO vehicle control transferred to 9 Greiner white/solid bottom high base, TC plates in 7 interplate 1:5 titrations (see Yasgar, A. et al. 2008) with Pintool. Two of the 9 plates are DMSO-only in compound field at beginning and end of compound library-treated plates.
12. Aperture = 1536 plate HTS AlphaScreen; plate-detector distance = 0; Total measurement time = 240; Ex. time = 80 ms (33%); Afterglow CT1 corr. factor = 0; Glow CT2 corr. factor = 0; Bleach CT3 corr. factor = 0; Ref. signal= 417733; Ref. AD gain = 2

Chain of Tyrosine-protein phosphatase non-receptor type substrate 1 (Homo sapiens) + Leukocyte surface antigen CD47 (Homo sapiens) (P78324 whole entry, looked up): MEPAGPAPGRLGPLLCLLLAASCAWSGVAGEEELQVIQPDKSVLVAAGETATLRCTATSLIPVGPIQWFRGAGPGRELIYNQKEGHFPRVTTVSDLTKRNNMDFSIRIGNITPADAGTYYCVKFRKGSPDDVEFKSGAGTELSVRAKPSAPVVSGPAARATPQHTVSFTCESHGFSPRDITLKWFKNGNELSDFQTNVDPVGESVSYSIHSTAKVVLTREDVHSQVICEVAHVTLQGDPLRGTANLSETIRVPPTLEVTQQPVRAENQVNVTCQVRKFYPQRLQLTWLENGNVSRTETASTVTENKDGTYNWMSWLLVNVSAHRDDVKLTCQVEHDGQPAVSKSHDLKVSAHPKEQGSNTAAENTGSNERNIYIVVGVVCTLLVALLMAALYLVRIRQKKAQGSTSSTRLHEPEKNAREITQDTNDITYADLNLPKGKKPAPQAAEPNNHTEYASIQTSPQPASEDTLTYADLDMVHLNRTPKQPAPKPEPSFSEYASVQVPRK
Chain of Tyrosine-protein phosphatase non-receptor type substrate 1 (Homo sapiens) + Leukocyte surface antigen CD47 (Homo sapiens) (Q08722 whole entry, looked up): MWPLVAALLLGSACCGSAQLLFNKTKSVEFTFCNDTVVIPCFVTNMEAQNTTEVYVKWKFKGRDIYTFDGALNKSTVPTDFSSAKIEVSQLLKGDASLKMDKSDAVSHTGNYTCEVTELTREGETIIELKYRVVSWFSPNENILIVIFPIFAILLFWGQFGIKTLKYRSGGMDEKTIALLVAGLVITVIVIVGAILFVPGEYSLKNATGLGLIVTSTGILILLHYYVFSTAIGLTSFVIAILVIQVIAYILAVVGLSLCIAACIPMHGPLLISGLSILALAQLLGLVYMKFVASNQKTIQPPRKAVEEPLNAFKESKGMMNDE

SMILES | outcome
CCn1cc(C(=O)O)c(=O)c2ccc(C)nc21 | inactive
CCN(CC)C(=O)c1ccc(O)c(OC)c1 | inactive
NC(N)=Nc1nc(CSCC/C(N)=N/S(N)(=O)=O)cs1 | inactive
CCN(CC)CCOC(=O)c1ccc(N)cc1 | inactive
CC(C)(C)c1ccc(C(O)CCCN2CCC(C(O)(c3ccccc3)c3ccccc3)CC2)cc1 (stereo unspecified) | inactive
CC(=O)N[C@@H](CS)C(=O)O | inactive
NCCS | inactive
COc1ccc(Cc2nccc3cc(OC)c(OC)cc23)cc1OC | inactive
O=C(NCCN1CCOCC1)c1ccc(Cl)cc1 | inactive
CC(=O)c1ccc(S(=O)(=O)NC(=O)NC2CCCCC2)cc1 | inactive
CCCNC(=O)NS(=O)(=O)c1ccc(Cl)cc1 | inactive
CCN(CC)CCNC(=O)c1ccc(N)cc1 | inactive
CN(C)CCC(c1ccccc1)c1ccccn1 (stereo unspecified) | inactive
O=C1NC(=O)C(c2ccccc2)(c2ccccc2)N1 | inactive
COc1cccc(-c2cc(=O)c3ccccc3o2)c1N | inactive
Clc1ccc(Cn2c(CN3CCCC3)nc3ccccc32)cc1 | inactive
CC1(C)CCC2=C(O1)c1ccccc1C(=O)C2=O | inactive
O=C(O)CCc1nc(-c2ccccc2)c(-c2ccccc2)o1 | inactive
CC(C)NCC(O)COc1cccc2[nH]ccc12 (stereo unspecified) | inactive
Clc1ccc(C(c2ccc(Cl)cc2)n2cc[n+](CC(OCc3ccc(Cl)cc3Cl)c3ccc(Cl)cc3Cl)c2)cc1 (stereo unspecified) | inactive
C[N+](C)(C)CCCCCC[N+](C)(C)C | inactive
O=C1NCC2(CCN(CCc3ccccc3)CC2)O1 | inactive
COc1ccccc1N1CCN(CCCNc2cc(=O)n(C)c(=O)n2C)CC1 | inactive
CC(=O)O[C@]1(C(C)=O)CC[C@H]2[C@@H]3C=C(Cl)C4=CC(=O)[C@@H]5C[C@@H]5[C@]4(C)[C@H]3CC[C@@]21C | inactive
O=c1cc(-c2ccc(O)cc2)oc2cc(O)cc(O)c12 | inactive
CCN1CCC[C@H]1CNC(=O)c1cc(S(N)(=O)=O)ccc1OC | inactive
